About 83,000 compounds went through this panel and 20% of them were active in at least one assay; those are over-represented in the sample as a whole.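 Interpretation: 100, growth as untreated; towards 0, rising growth inhibition; 0, no net growth; 0 to -100, cell death. Compounds scoring below 10 were considered active.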 A number with no mark means an inactive call. The source made the active and inactive calls.

These results are taken from PubChem BioAssay (NCI).

Holding throughout (assay): NCI-60 one-dose screen, 48 h (100 = growth as untreated, 0 = no growth, -100 = all killed)
The test system of one assay is HCT-15 colon. To be noted: 10 µM unless noted.
A further assay has as its system HT29 colon. To be noted: 10 µM unless noted.
The next assay deals with SNB-75 CNS. As to conditions: 10 µM unless noted.
A further assay relates to SNB-19 CNS. As to conditions: 10 µM unless noted.
In the next assay the test system is U251 CNS. As to conditions: 10 µM unless noted.
The test system of a further assay is SK-MEL-5 melanoma. As to conditions: 10 µM unless noted.
For the next assay, the system named is UACC-62 melanoma. To be noted: 10 µM unless noted.
In another assay the test system is LOX IMVI melanoma. As to conditions: 10 µM unless noted.
A further assay relates to SK-MEL-28 melanoma. To be noted: 10 µM unless noted.
For the next assay, the system named is SN12C renal. To be noted: 10 µM unless noted.
The subject of the next assay is UO-31 renal. To be noted: 10 µM unless noted.
The next assay relates to TK-10 renal. As to conditions: 10 µM unless noted.
The next assay has as its system ACHN renal. As to conditions: 10 µM unless noted.
The subject of the next assay is CAKI-1 renal. As to conditions: 10 µM unless noted.
In the next assay the test system is A498 renal. To be noted: 10 µM unless noted.
In another assay the test system is CCRF-CEM leukemia. To be noted: 10 µM.
The test system of another assay is MOLT-4 leukemia. To be noted: 10 µM unless noted.
The subject of another assay is SK-MEL-2 melanoma. To be noted: 10 µM unless noted.
Another assay has as its system EKVX NSCLC. As to conditions: 10 µM.
The test system of the next assay is PC-3 prostate. As to conditions: 10 µM unless noted.

In the case of `O=C(Nc1cccc2[nH]c(C(F)(F)F)nc12)c1ccc(F)cc1`, the growth in the assay with HCT-15 colon is 96.9%; with HT29 colon, 99.3%; with SNB-75 CNS, 97.3%; with SNB-19 CNS, 78.6%; with U251 CNS, 71.7%; in the assay on SK-MEL-5 melanoma, 69.5%. In addition, the growth with UACC-62 melanoma was 51.6%; in the assay on LOX IMVI melanoma, 87.8%; in the assay on SK-MEL-28 melanoma, 79.7%; with SN12C renal, 81.8%; with UO-31 renal, 63%; in the assay on TK-10 renal, 113%. In addition, the growth is 82.7% with ACHN renal; 84% with CAKI-1 renal; 19% in the assay with A498 renal; 51.7% in the assay with CCRF-CEM leukemia; 65.5% in the assay with MOLT-4 leukemia.

Turning to `CCN(CCO)CCNc1ccc(C)c2sc3cc(OC)ccc3c(=O)c12`, the growth in the assay with HCT-15 colon is 41.1%; with HT29 colon it was 33.1%; with SNB-75 CNS it was 70.9%; with SNB-19 CNS, 67.7%; with U251 CNS, 54%; with SK-MEL-5 melanoma it was 80.6%. The growth is 98.9% in the assay on UACC-62 melanoma; 50.7% in the assay on LOX IMVI melanoma; 94.2% with SK-MEL-28 melanoma; 99.1% in the assay on SK-MEL-2 melanoma; 86.4% with EKVX NSCLC; 55.9% in the assay with SN12C renal. Also, the growth in the assay on UO-31 renal was 49.4%; in the assay with TK-10 renal, 79.3%; with ACHN renal it was 36.8%; in the assay on CCRF-CEM leukemia, 47.9%.

For the molecule `CCCCCCCCCCCCOC(=O)/C=C\C(=O)NC(N)=O`, the growth in the assay with HCT-15 colon is 57.9%; with HT29 colon it was 88.6%; in the assay with SNB-75 CNS, 81.5%; in the assay on SNB-19 CNS, 91.6%; in the assay on U251 CNS, 74%; with SK-MEL-5 melanoma, 99.6%. The growth in the assay with UACC-62 melanoma was 82%; in the assay with SK-MEL-28 melanoma it was 99.2%; in the assay with SK-MEL-2 melanoma it was 50.7%; with SN12C renal, 84.3%; in the assay with UO-31 renal, 93%; with TK-10 renal it was 86.9%. Moreover, the growth in the assay on CAKI-1 renal is 90.3%; with A498 renal it was 101%; with MOLT-4 leukemia, 45.1%.

With `CCCCCCCCCC(C)NC(=O)CCl` (stereo not given), the growth with HCT-15 colon was 89.6%; in the assay with HT29 colon it was 114%; in the assay on SNB-75 CNS it was 69.8%; in the assay on SNB-19 CNS it was 86.5%; with U251 CNS it was 82.1%; in the assay with SK-MEL-5 melanoma, 97.5%. Besides, the growth was 93.4% in the assay on UACC-62 melanoma; 47.9% in the assay with LOX IMVI melanoma; 95.3% in the assay with SK-MEL-28 melanoma; 75.1% with SN12C renal; 83.7% with UO-31 renal; 93.4% with CAKI-1 renal. In addition, the figures for the growth with A498 renal and in the assay with MOLT-4 leukemia were 91.3% and 72.1%, respectively.

Take `COc1cc2ncnc(-n3ncc4cc(NC(=O)Nc5ccccc5)ccc43)c2cc1OC`: the growth was 21% in the assay on HCT-15 colon; 29.1% in the assay with HT29 colon; -12.4% (active) with SNB-75 CNS; 44.7% with SNB-19 CNS; -18.4% (active) in the assay with PC-3 prostate; 40.2% in the assay on SK-MEL-5 melanoma. For the same molecule, the growth in the assay with UACC-62 melanoma was 23.9%; in the assay on LOX IMVI melanoma, 1.66% (active); in the assay on SK-MEL-28 melanoma it was -15.1% (active); with SK-MEL-2 melanoma, -4.23% (active); in the assay with EKVX NSCLC, -1.75% (active); in the assay with SN12C renal, 3.79% (active). Also, the growth was -44.4% (active) in the assay with UO-31 renal; -41.1% (active) in the assay with TK-10 renal; 17.1% in the assay with ACHN renal; 16.1% with CAKI-1 renal; -33.4% (active) in the assay with A498 renal; 22.9% in the assay on CCRF-CEM leukemia. Besides, the growth in the assay with MOLT-4 leukemia is 3.89% (active).

Turning to `CC(=O)C(CO)C(=O)Nc1ccccc1` (stereo not given), the growth is 98.8% with HCT-15 colon; 101% with HT29 colon; 63.3% in the assay with SNB-75 CNS; 101% with SNB-19 CNS; 102% with PC-3 prostate; 103% in the assay with SK-MEL-5 melanoma. The growth was 98.2% in the assay on UACC-62 melanoma; 83.7% with LOX IMVI melanoma; 99.8% in the assay with SK-MEL-28 melanoma; 90.4% in the assay on SK-MEL-2 melanoma; 101% in the assay on SN12C renal; 106% in the assay with UO-31 renal. The growth with TK-10 renal is 109%; in the assay on ACHN renal it was 93.3%; in the assay on CAKI-1 renal, 94.8%; in the assay on CCRF-CEM leukemia, 99.2%; in the assay with MOLT-4 leukemia it was 102%.

In the case of `CN(CCC#N)c1ccc(/C=C(\C#N)c2cccc(C(F)(F)F)c2)cc1`, the growth in the assay on HCT-15 colon was 39.9%; in the assay with HT29 colon it was 23.5%; with SNB-75 CNS, 90.1%; in the assay on SNB-19 CNS, 79%; in the assay with PC-3 prostate, 61.1%; in the assay on SK-MEL-5 melanoma it was 57.8%. Besides, the growth was 55.3% with UACC-62 melanoma; 63.2% with LOX IMVI melanoma; 71.9% with SK-MEL-28 melanoma; 51% in the assay on SK-MEL-2 melanoma; 72.1% with SN12C renal; 53.4% in the assay on UO-31 renal. The growth was 69.3% in the assay on TK-10 renal, 76.1% in the assay on ACHN renal, 49.8% with CAKI-1 renal and 53.8% in the assay with MOLT-4 leukemia.

`Nc1nc2c(c3ncncc13)C(c1cccc(C(F)(F)F)c1)Cc1ncncc1-2` (stereo not given): the growth in the assay on HCT-15 colon is 27%; in the assay with HT29 colon, 9.73% (active); in the assay on SNB-75 CNS, 8.31% (active); in the assay on SNB-19 CNS, 33.9%; in the assay on PC-3 prostate it was 26.4%; with SK-MEL-5 melanoma, 21.1%. Moreover, the growth in the assay on UACC-62 melanoma was 43.4%; with LOX IMVI melanoma, 36.8%; in the assay on SK-MEL-28 melanoma, 63.7%; in the assay with SK-MEL-2 melanoma, 48.2%; in the assay with EKVX NSCLC it was 48%; in the assay on SN12C renal, 55.2%. Further, the growth in the assay with UO-31 renal is 51%; in the assay on TK-10 renal it was 50.6%; with ACHN renal, 45%; in the assay with CAKI-1 renal, 34.5%; in the assay with A498 renal, -6.07% (active); in the assay with CCRF-CEM leukemia, 13.5%. Moreover, the growth in the assay on MOLT-4 leukemia was 29.2%.

Consider `COc1cc2ncnc(Nc3ccc4c(cnn4C(=O)Nc4ccccc4)c3)c2cc1OC`, for which the growth was 83.2% in the assay on HCT-15 colon; 51.1% with HT29 colon; 114% with SNB-75 CNS; 95.4% in the assay on SNB-19 CNS; 90.9% with SK-MEL-5 melanoma; 114% in the assay on UACC-62 melanoma. The growth is 93.2% with LOX IMVI melanoma; 77.3% in the assay with SK-MEL-28 melanoma; 103% in the assay with SK-MEL-2 melanoma; 85.2% in the assay on EKVX NSCLC; 82.1% with SN12C renal; 65.3% in the assay on UO-31 renal. For the same molecule, the growth is 72.3% in the assay with TK-10 renal; 94.2% in the assay with ACHN renal; 76.9% in the assay on CAKI-1 renal; 65.1% with A498 renal; 31.6% with CCRF-CEM leukemia.
